Source: PubChem (several laboratories)
FBA Mtb inh = Mtb fructose-bisphosphate aldolase inhibition; P9WQA3; purified M. tuberculosis FBA, fluorescence read-out; inhibition, % at 1 µM; 360,000 tested, 2.3% active; AID 588726; in the data active = inhibition above about 27%
GDH-TPI counter = inhibits GDH-TPI coupling enzymes, artifact for Mtb FBA screen; GDH-TPI coupled enzyme counterscreen, NADH absorbance; inhibition, % at 4.8 µM; 360,000 tested, 1.2% active; AID 588335; in the data active = inhibition above about 30%
Mtb UGM inh = blocks M. tuberculosis UGM enzyme | 320,000 tested, 0.06% active | AID 504406 | inhibition, % at 10 µM | purified UGM, fluorescence polarization probe displacement; in the data active = inhibition above about 10%, passing the limit was not always enough
Target sequence (P9WIQ1 whole entry, looked up): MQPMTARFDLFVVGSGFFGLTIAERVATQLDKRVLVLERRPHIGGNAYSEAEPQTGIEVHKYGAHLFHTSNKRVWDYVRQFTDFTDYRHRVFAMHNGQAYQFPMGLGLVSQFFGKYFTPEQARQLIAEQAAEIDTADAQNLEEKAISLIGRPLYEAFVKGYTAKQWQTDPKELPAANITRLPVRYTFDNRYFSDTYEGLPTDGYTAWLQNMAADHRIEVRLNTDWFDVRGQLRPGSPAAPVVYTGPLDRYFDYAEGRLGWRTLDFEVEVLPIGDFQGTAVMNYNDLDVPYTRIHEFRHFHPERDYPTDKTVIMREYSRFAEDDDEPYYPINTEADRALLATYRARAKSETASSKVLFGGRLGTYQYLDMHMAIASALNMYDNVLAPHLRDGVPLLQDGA
RecA intein inh = Mtb RecA intein splicing inhibition. 290,000 tested, 0.75% active. P9WHJ3. inhibition, % (test concentration not listed). cell-free RecA intein splicing, fluorescence; in the data active = inhibition above about 30%
Rv3671c protease = inhibitors of M. tuberculosis serine protease Rv3671c. inhibition, % at 5.96 µM. 320,000 tested, 0.048% active. AID 2606. P9WHR9; in the data active = inhibition above about 38%;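 also: extracellular domain of Rv3671c used as enzyme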
Vc quorum ag = quorum light induction in luxS cqsA deficient V. cholerae; V. cholerae BH1578 lux reporter, luminescence, 6 h; AID 588436; 350,000 tested, 0.16% active; activation, % at 18.7 µM; in the data active = activation mostly above about 9.7%, no sharp cut-off
Large screens that a line does not name were inactive. The list is not random: actives were taken first. Their share in the collection is about 4.1%.

O=C(NCCO)/C(=C\c1ccc(Br)cc1)NC(=O)c1cccs1	none
CC(=O)N(C)c1ccc(NC(=S)NC(=O)/C=C/c2ccco2)cc1	GDH-TPI counter 40.2
Cc1nn(C(=O)c2cccnc2)c(C)c1Sc1ccc(Br)cc1	RecA intein inh 44
COc1ccc(N2CC(C(=O)N3CCN(C(=O)c4ccco4)CC3)CC2=O)cc1 (centres undefined)	none
COc1cc(C2(c3ccc(O)c(OC)c3)C(=O)N(C)c3ccc(Br)cc32)ccc1O	none (no result: RecA intein inh)
N#CC[C@H](Cc1ccccc1)N1CC[C@@H](O)CCC1=O	none
CCC(C)OC(=O)c1c(N)n(Cc2cccs2)c2nc3ccccc3nc12 (centres undefined)	FBA Mtb inh 137.0 (no result: Vc quorum ag)
CCCCC(=O)Nc1ccc(C(=O)NCCN2CCOCC2)cc1	none
CN(C(=O)CS(=O)(=O)c1cn(CC(=O)N2CCCCC2)c2ccccc12)c1ccccc1	none
Cc1[nH][nH]c(=O)c1C(c1ccccc1[N+](=O)[O-])C(C#N)C#N (centres undefined)	RecA intein inh 70
CN(C)c1ncc(S(=O)(=O)c2ccc(Cl)cc2)c(-c2ccccc2)n1	none
Fc1ccc(N2CCN(c3cnc4ccccc4n3)CC2)cc1	none
N#Cc1ccc2ccn(CC(=O)NC3CCCCCC3)c2c1	none (no result: RecA intein inh)
Cc1ccc(-c2csc(/C(C#N)=C(\O)CN3CCN(C(=O)c4ccco4)CC3)n2)cc1	GDH-TPI counter 31 (no result: Vc quorum ag)
Cc1cc(NC(=O)COC(=O)CCNS(=O)(=O)c2ccccc2)n(-c2ccccc2)n1	none
CC(=NOC(=O)C1CCCCC1)c1nccs1	GDH-TPI counter 51 (no result: Mtb UGM inh, RecA intein inh, Rv3671c protease)
CSC(=S)NN=C(C)c1cccc(C)n1	none (no result: Mtb UGM inh, RecA intein inh, Rv3671c protease)
Cc1[nH]nc2c1C(c1ccc(-c3ccc(Cl)cc3)o1)C(C#N)=C(N)O2 (centres undefined)	RecA intein inh 68
O=C(Nc1cccnc1)c1cc(S(=O)(=O)N2CCOCC2)ccc1Br	none
COC(=O)Cc1c(C)c2ccc(OCc3nn[nH]n3)cc2oc1=O	FBA Mtb inh 189.4
COc1ccc(N=c2oc3cc(O)ccc3cc2C(=O)NCC2CCCO2)c(OC)c1 (centres undefined)	FBA Mtb inh active, GDH-TPI counter 32
O=C(/C=C/c1cccs1)NC(=S)Nc1ccc(C(=O)O)cc1	GDH-TPI counter 74
Cc1cc(Cl)c(C(=O)Nc2cccc(C(F)(F)F)c2)c(C)n1	none
CC(/C=N/NC(=O)c1nnn(-c2nonc2N)c1CN1CCCCC1)=C\c1ccccc1	GDH-TPI counter 34
N#CCCn1cc(C(=O)O)c(-c2cccs2)n1	none
CC(=O)/C(=C/c1ccccc1)C(=O)Nc1ccccc1C	none
CCOc1ccccc1NC(=O)C1CCN(C(=O)C2CC(=O)N(c3ccc(C)cc3)C2)CC1 (centres undefined)	none
O=C(O)c1ccc(-n2nc(C(F)(F)F)cc2-c2cccs2)cc1	none (no result: Rv3671c protease)
O=C(c1nc2nc(-c3cccs3)cc(C(F)(F)F)n2n1)N1CCN(Cc2ccccc2)CC1	FBA Mtb inh 145 (no result: Vc quorum ag)
COc1ccc(N=c2oc3cc(O)ccc3cc2C(=O)NCC2CCCO2)cc1 (centres undefined)	FBA Mtb inh 190
CCOC(=O)c1nn(-c2ccccc2)c(=O)c2c(N)scc12	none (no result: RecA intein inh)
COCc1ccc(C(=O)NC2CCSc3ccccc32)cc1 (centres undefined)	none
COC(=O)c1ccccc1NC(=O)c1nc(S(=O)(=O)Cc2ccccc2)ncc1Cl	none
COC(=O)c1cc2c(ccc3ccccc32)oc1=O	FBA Mtb inh active
O=C(/C=C/c1ccccc1)C1C(=O)c2ccccc2C1=O	none
CCCc1cc(=O)oc2cc(OCc3ccc(C(=O)O)cc3)ccc12	FBA Mtb inh 48
CC(=O)N1N=C(c2cccc(NS(C)(=O)=O)c2)CC1c1cccs1 (centres undefined)	GDH-TPI counter 65
Cc1c(/C=N/NC(=O)c2ccc(O)cc2)c2ccccn2c1C(=O)c1ccc(F)cc1	GDH-TPI counter 32
Nc1cccc(-c2nc3ccccc3[nH]2)c1	FBA Mtb inh 136.1
CCCNC(=O)NCCc1c(C)[nH]c2ccccc12	none
Cc1ccc(NC(=O)CSc2nc3cc(C(=O)NCC4CCCO4)ccc3c(=O)n2CC2CCCO2)cc1 (centres undefined)	none (no result: Mtb UGM inh, RecA intein inh, Rv3671c protease)
Cc1cc(C)c(S(=O)(=O)N2CCOC23CCN(S(C)(=O)=O)CC3)c(C)c1	none (no result: Mtb UGM inh, RecA intein inh, Rv3671c protease)
COC(=O)C/C=N/N=C1/NC(=O)/C(=C/C(=O)O)S1	GDH-TPI counter 35
Cc1c(NC(=O)c2ccc(NS(=O)(=O)c3ccc(F)c(F)c3)cc2)c(=O)n(-c2ccccc2)n1C	none (no result: RecA intein inh)
